# Test results: the supplement of paper PMC13380429
# A number with no mark means an inactive call.
# Tested on: Vero E6 infected with SARS-CoV-2
# Assay: inhibition of SARS-CoV-2 cytopathic effect; higher = more antiviral protection, active = above 15
# Details: 48 h
SMILES,inhibition of SARS-CoV-2 cytopathic effect (1 nM),inhibition of SARS-CoV-2 cytopathic effect (8.33 nM),inhibition of SARS-CoV-2 cytopathic effect (100 nM),inhibition of SARS-CoV-2 cytopathic effect (833.33 nM),inhibition of SARS-CoV-2 cytopathic effect (10000 nM)
Clc1ccc(CCCOCCCN2CCCCC2)cc1 [pitolisant],1.67%,1.19%,-1.62%,-2.26%,-0.08%
OC[C@@H](O)[C@@H](O)CO [erythritol],-0.84%,-2.36%,-2.74%,0.56%,0.5%
COC(=O)N1CC[C@@H]2[C@H]1CCC[C@@]2(O)C#Cc1cccc(C)c1 [mavoglurant],0.66%,-0.18%,2.27%,-1.9%,-0.19%
CC[C@@H](C(=O)[C@@H](C)[C@@H](O)[C@H](C)[C@@H]1O[C@@H]([C@@H](CC)C(=O)O)CC[C@@H]1C)[C@H]1O[C@]2(C=C[C@@H](O)[C@]3(CC[C@@](C)([C@H]4CC[C@](O)(CC)[C@H](C)O4)O3)O2)[C@H](C)C[C@@H]1C [Salinomycin (Procoxacin)],-2.73%,0.16%,4.82%,50.9% (active),57% (active)
O=C1Nc2cc(Cl)c(Cl)cc2N2CCNC[C@H]12,-0.02%,-0.54%,1.72%,0.92%,1.67%
CNc1cc(OC)c(C(=O)NC2CCN(Cc3ccccc3)C2C)cc1Cl (stereo not given) [nemonapride],-1.01%,2.19%,0.65%,-1.52%,2.33%
O=C(CCCN1CCC(O)(c2ccc(Br)cc2)CC1)c1ccc(F)cc1 [bromperidol],3.91%,3.53%,2.65%,-0.17%,-3.61%
Nc1cc(C(Cl)=C(Cl)Cl)c(S(N)(=O)=O)cc1S(N)(=O)=O [clorsulon],-0.52%,2.04%,2.84%,-0.01%,-2.69%
Oc1c(CN2CCCC2)cc(COCc2ccccc2)c2cccnc12,-1.11%,-0.88%,0.87%,-0.42%,2.93%
O=C(O)c1ccc(OCCn2ccnc2)cc1 [dazoxiben],1.06%,2.92%,3.5%,-0.21%,-0.65%
CC12CC3CC(C)(C1)CC(N)(C3)C2 [memantine],0.45%,0.23%,1.56%,2%,-1.57%
CN(C)CCN(C)CCc1ccc(Cl)c(Cl)c1,-3%,-0.98%,1.41%,-3.83%,-3.28%
C[N+](C)(C)CC[N+]1(C)Cc2c(Cl)c(Cl)c(Cl)c(Cl)c2C1 [chlorisondamine-diiodide],0.2%,-3.86%,-0.88%,1.41%,-1.63%
CN(C)C(=O)CCSC(SCCC(=O)O)c1cccc(/C=C/c2ccc3ccc(Cl)cc3n2)c1 (stereo not given),-1.06%,-1.39%,3.57%,1.55%,5.11%
Nc1nc(OCc2cc(Br)cs2)c2[nH]cnc2n1 [lomeguatrib],-1%,0%,0.04%,-0.89%,0.11%
COc1cc(C(=O)N(CC[C@H]2CCCN2C)C/C(C)=C/c2ccccc2F)cc(OC)c1OC (racemic),-0.69%,-1.9%,1.94%,-0.01%,-1.76%
C[C@@H](c1nc(-c2ccc(C#N)cc2)cs1)[C@](O)(Cn1cncn1)c1cc(F)ccc1F [isavuconazole],-2.38%,-2.11%,-0.9%,1.65%,2.79%
COc1cc2c(cc1OC)C(=O)C(CC1CCN(Cc3ccccc3)CC1)C2 (stereo not given) [donepezil],-2.44%,-3.45%,-1.84%,-1.28%,-8.45%
O=C(Oc1ccc([N+](=O)[O-])cc1)N1CCN(Cc2cccc(Oc3ccccc3)c2)CC1,-1.56%,-2.22%,-1.22%,-1.53%,1.51%
CO[C@H]1/C=C/O[C@@]2(C)Oc3c(C)c(O)c4c(O)c(c(/C=N/N5CCN(C)CC5)c(O)c4c3C2=O)NC(=O)/C(C)=C\C=C\[C@H](C)[C@H](O)[C@@H](C)[C@@H](O)[C@@H](C)[C@H](OC(C)=O)[C@@H]1C [rifampin],-3.64%,-3.69%,-2.5%,-3.32%,-1.54%

SMILES,inhibition of SARS-CoV-2 cytopathic effect (1 nM),inhibition of SARS-CoV-2 cytopathic effect (8.33 nM),inhibition of SARS-CoV-2 cytopathic effect (100 nM),inhibition of SARS-CoV-2 cytopathic effect (833.33 nM),inhibition of SARS-CoV-2 cytopathic effect (10000 nM)
C=CCN1C[C@H](C)N([C@H](c2ccc(C(=O)N(CC)CC)cc2)c2cccc(OC)c2)C[C@H]1C,-0.66%,1.28%,1.71%,-0.17%,-1.85%
O=C(O)CCC(=O)O [succinic-acid],-0.06%,-1.83%,-1.13%,-0.66%,2.3%
CCCCN1CCCC1CNC(=O)c1cc(C#N)c2ccccc2c1OC (stereo not given) [nafadotride],-1.44%,-0.63%,-0.23%,0.59%,0.87%
O=C1c2ccc(Nc3ccc(F)cc3F)cc2CCc2ccc(OC[C@H](O)CO)cc21 [skepinone-L],-0.76%,-3.41%,-5.13%,-8.06%,-9.5%
CC[N+](CC)(CC)CCOc1cccc(OCC[N+](CC)(CC)CC)c1OCC[N+](CC)(CC)CC [gallamine-triethiodide],0.22%,3.57%,3.37%,2.88%,-1.08%
CN1C(C(=O)Nc2ccccn2)=C(O)c2ccccc2S1(=O)=O [piroxicam],0.3%,-0.73%,0.15%,0.8%,1.41%
C[S+]([O-])CCCCN=C=S (stereo not given) [sulforaphane],-7.22%,-6.04%,-3.89%,-3.35%,35.2% (active)
CC1(C)OC[C@@H](COC(=O)CCc2ccc(OC[C@@H](O)CNCCNC(=O)N3CCOCC3)cc2)O1 [landiolol],-7.81%,-4.59%,-1.18%,-1.43%,-1.67%
O=C(O)c1cn(-c2ccc(F)cc2)c2cc(N3CCNCC3)c(F)cc2c1=O [sarafloxacin],-2.73%,-5.26%,-3.5%,-5.86%,-4.93%
CC(C)C[C@H](NC(=O)[C@H](CCc1ccccc1)NC(=O)CN1CCOCC1)C(=O)N[C@@H](Cc1ccccc1)C(=O)N[C@@H](CC(C)C)C(=O)[C@@]1(C)CO1 [carfilzomib],-1.68%,-2.43%,11.4%,34.9% (active),10.2%
O=C(Nc1cc(Oc2cc(F)c(NC(=O)C3(C(=O)Nc4ccc(F)cc4)CC3)cc2F)ccn1)C1CC1 [altiratinib],-1%,2.23%,3.44%,-1.62%,1.09%
CC(C)(Sc1ccc(CCN(CCCCC2CCCCC2)C(=O)NC2CCCCC2)cc1)C(=O)O,-11.4%,-10%,-5.76%,-3.65%,-8.5%
c1cn2cc(-c3ccc4cn[nH]c4c3)nc(Nc3ccc(N4CCOCC4)cc3)c2n1,-4.37%,-3.35%,-4.69%,0.03%,-4.57%
CN(C)CCc1c[nH]c2ccc(Cn3cncn3)cc12 [rizatriptan],-0.4%,0.07%,-1.66%,-0.7%,-1.6%
CCN(CC)CCOC(=O)c1ccc(N)cc1 [procaine],-1.32%,-0.89%,-0.82%,-1.72%,-0.17%
O=C(/C=C/c1ccc2ccc(C(F)(F)F)cc2n1)c1ccncc1,1.93%,0%,-3.01%,0.28%,5.19%
N#Cc1cc(-c2n[nH]c(-c3ccncc3)n2)ccn1 [topiroxostat],0.4%,0.34%,3.87%,-0.47%,0.11%
Cn1cnc2c(NCc3ccccc3)nc(NCCO)nc21 [olomoucine],1.4%,1.88%,1.77%,-0.46%,-0.63%
C[C@H](Cc1cc2c(c(C(N)=O)c1)N(CCCO)CC2)NCCOc1ccccc1OCC(F)(F)F [silodosin],3.7%,-1.05%,2.16%,2.24%,3.11%
